Experimental data reported in PubChem BioAssay (NCI).
Values joined by “and” are separate entries in the source; they are usually repeats but may differ in a detail not shown here. Equal values may be shown once. This is part of a sample that, as a whole, favours compounds with a hit. Of some 79,000 tested, about 15% had one in any assay. A structure can be active in one record and inactive in another. Active and inactive are the calls of the source. Rule as the data show it: active = growth inhibition above about 70%; inactive = the rest.

Columns and labels:
[1] = NCI Yeast Anticancer Drug Screen. Data for the rad52 strain (AID 147);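 also: 0% = growth of vehicle-treated control cultures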; conditions: S. cerevisiae rad52 mutant growth inhibition, stronger effect = higher value
In short: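 Screen used a yeast mutant impaired in DNA repair. After compound exposure, growth was measured. Values reflect inhibition compared with vehicle-treated cells.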

[2] = NCI Yeast Anticancer Drug Screen. Data for the wt1 strain (AID 149);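 also: 0% = growth of vehicle-treated wt1 cultures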; conditions: S. cerevisiae wt1 strain (SPY 50644) growth inhibition, stronger effect = higher value
In short: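 Compounds are added to wt1 yeast cultures. Growth is then measured. Inhibition is expressed relative to vehicle-treated controls.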

[3] = NCI Yeast Anticancer Drug Screen. Data for the rad50EPP+ strain (AID 151);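 also: 0% = growth of vehicle-treated control cultures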; conditions: S. cerevisiae rad50 mutant strain, stronger effect = higher value
In short: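 Exposing the rad50EPP+ strain to each compound, growth was compared with vehicle-only cultures to give inhibition.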

[4] = NCI Yeast Anticancer Drug Screen. Data for the mgt1 strain (AID 153); conditions: S. cerevisiae mgt1 mutant growth inhibition, stronger effect = higher value
In short: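 Genetically defined yeast (mgt1) treated with compound; inhibition of growth expressed against vehicle-treated controls.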

[5] = NCI Yeast Anticancer Drug Screen. Data for the rad50 strain (AID 155);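 also: 0% = growth of vehicle-only cultures of the same strain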; conditions: S. cerevisiae rad50 strain growth inhibition, stronger effect = higher value
In short: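 Inhibition values express reduced yeast growth in compound-treated cultures relative to vehicle-treated controls.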

[6] = NCI Yeast Anticancer Drug Screen. Data for the mec2-1 strain (AID 157); conditions: S. cerevisiae mec2-1 strain, stronger effect = higher value
In short: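 Readout is yeast growth inhibition, normalised to vehicle-treated controls, in the mec2-1 strain exposed to compound.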

[7] = NCI Yeast Anticancer Drug Screen. Data for the rad14 strain (AID 159);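 also: 0% = growth of vehicle-treated control cultures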; conditions: S. cerevisiae rad14 strain growth inhibition, stronger effect = higher value
In short: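 A mutant yeast strain defective in DNA damage repair is treated with compound; inhibition of its growth is scored against untreated, vehicle-exposed cultures.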

[8] = NCI Yeast Anticancer Drug Screen. Data for the sgs1 mgt1 strain (AID 161);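 also: 0% = growth of cultures given vehicle only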; conditions: S. cerevisiae sgs1 mgt1 strain, stronger effect = higher value
In short: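 Compounds are added to genetically altered yeast, and growth is compared with cultures given vehicle alone to give percent inhibition.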

[9] = NCI Yeast Anticancer Drug Screen. Data for the CLN2oe strain (AID 163);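 also: 0% = growth of vehicle-only control cultures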; conditions: S. cerevisiae CLN2oe strain, stronger effect = higher value
In short: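 Values reflect how much compound exposure reduced yeast growth, referenced to vehicle-exposed cells. Assay organism is a strain with a defined genetic change affecting cell-cycle control.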

[10] = NCI Yeast Anticancer Drug Screen. Data for the cln2 rad14 strain (AID 165);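 also: 0% = growth equal to vehicle treated cultures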; conditions: S. cerevisiae cln2 rad14 strain, stronger effect = higher value
In short: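 Relative to vehicle controls, growth inhibition of compound-treated cln2 rad14 yeast was recorded.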

[11] = NCI Yeast Anticancer Drug Screen. Data for the bub3 strain (AID 167); conditions: S. cerevisiae bub3 mutant strain, stronger effect = higher value
In short: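 Steps: expose the mutant yeast strain to compound; grow alongside vehicle-treated cultures; measure growth; express inhibition against the vehicle cultures.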

[12] = NCI Yeast Anticancer Drug Screen. Data for the wt2 strain (AID 169);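 also: 0% = growth of vehicle-treated yeast cultures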; conditions: S. cerevisiae wt2 strain growth inhibition, stronger effect = higher value
In short: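 Values express reduction in yeast growth under compound treatment, referenced to vehicle-treated cells.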

[13] = NCI Yeast Anticancer Drug Screen. Data for the mlh1 strain (AID 171);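 also: 0% = growth of vehicle-treated control cultures of the same strain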; conditions: S. cerevisiae mlh1 strain growth inhibition, stronger effect = higher value
In short: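 Steps: expose the defined-mutant yeast strain to compound; expose a parallel culture to vehicle; measure growth; express compound effect as inhibition relative to the vehicle culture.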

[14] = NCI Yeast Anticancer Drug Screen. Data for the sgs1 strain (AID 173);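 also: 0% = growth of vehicle-only control cultures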; conditions: S. cerevisiae sgs1 mutant, stronger effect = higher value
In short: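 Treat defined-mutant yeast with compound; measure growth; calculate inhibition relative to vehicle-treated cells.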

[15] = NCI Yeast Anticancer Drug Screen. Data for the mlh1 rad18 strain (AID 175); conditions: S. cerevisiae mlh1 rad18 strain growth inhibition, stronger effect = higher value
In short: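 Test agents were incubated with a yeast strain of defined genotype (DNA damage repair defect). Inhibition of growth was derived by comparison with vehicle-exposed cultures.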

[16] = NCI Yeast Anticancer Drug Screen. Data for the rad18 strain (AID 177); conditions: S. cerevisiae rad18 mutant growth inhibition, stronger effect = higher value
In short: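 A genetically defined yeast mutant impaired in DNA damage repair was treated with test compounds, then its growth was measured against cultures receiving vehicle alone.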

[17] = at 5.0 µM (retest, dose inferred, filed as 0.5)
[18] = at 50.0 µM (retest, dose inferred, filed as 5.0)

Measured: growth inhibition

CCCCCOC(=S)SC(=O)OCC
active: [1]; at 100.0 µM 94% | [4]; at 100.0 µM 92% | [5]; at 33.0 µM 84% | [5]; [18] 95% | [5]; at 50.0 µM 98% | [5]; at 100.0 µM 95% | [6]; [18] 95% | [6]; at 50.0 µM 98.5% | [6]; at 100.0 µM 86% | [7]; at 100.0 µM 92% | [8]; [18] 97% | [8]; at 50.0 µM 97.7% | [11]; at 33.0 µM 82% | [11]; [18] 96% | [11]; at 50.0 µM 96.8% | [11]; at 100.0 µM 94% | [12]; at 100.0 µM 90% | [13]; at 100.0 µM 95% | [14]; at 33.0 µM 90% | [14]; at 100.0 µM 97% | [15]; [18] 96% | [15]; at 50.0 µM 96.6% | [16]; at 33.0 µM 90% | [16]; at 100.0 µM 98%
inactive: [1]; at 1.2 µM 0% | [1]; at 3.7 µM 7% | [1]; at 11.0 µM 27% | [1]; at 33.0 µM 63% | [2]; at 1.2 µM -4% | [2]; at 3.7 µM -1% | [2]; at 11.0 µM 8% | [2]; at 33.0 µM 35% | [2]; at 100.0 µM 64% | [3]; at 1.2 µM -3% | [3]; at 3.7 µM 9% | [3]; at 11.0 µM 18% | [3]; at 33.0 µM 30% | [3]; at 100.0 µM 36% | [4]; at 1.2 µM -4% | [4]; at 3.7 µM -2% | [4]; at 11.0 µM 6% | [4]; at 33.0 µM 37% | [5]; at 1.2 µM 1% | [5]; at 3.7 µM 32% | [5]; [17] 20% | [5]; at 11.0 µM 51% | [6]; at 1.2 µM -3% | [6]; at 3.7 µM 3% | [6]; [17] 27% | [6]; at 11.0 µM 26% | [6]; at 33.0 µM 48% | [7]; at 1.2 µM -5% | [7]; at 3.7 µM -4% | [7]; at 11.0 µM 12% | [7]; at 33.0 µM 42% | [8]; [17] 33% | [9]; at 1.2 µM -7% | [9]; at 3.7 µM -6% | [9]; at 11.0 µM -7% | [9]; at 33.0 µM 1% | [9]; at 100.0 µM 30% | [10]; [17] 9% | [10]; [18] 53% | [10]; at 50.0 µM 64.8% | [11]; at 1.2 µM 2% | [11]; at 3.7 µM 6% | [11]; [17] 55% | [11]; at 11.0 µM 40% | [12]; at 1.2 µM -4% | [12]; at 3.7 µM 6% | [12]; at 11.0 µM 4% | [12]; at 33.0 µM 39% | [13]; at 1.2 µM -1% | [13]; at 3.7 µM 2% | [13]; at 11.0 µM 14% | [13]; at 33.0 µM 63% | [14]; at 1.2 µM -3% | [14]; at 3.7 µM 4% | [14]; at 11.0 µM 45% | [15]; [17] 43% | [16]; at 1.2 µM -5% | [16]; at 3.7 µM 5% | [16]; at 11.0 µM 33%

COc1cc([C@@H]2c3cc4c(cc3[C@@H](Nc3ccc(NC(=O)c5cc([N+](=O)[O-])cn5C)cc3)[C@H]3COC(=O)[C@H]23)OCO4)cc(OC)c1O
inactive: [1]; at 1.2 µM 25% | [2]; at 1.2 µM 9% | [2]; at 3.7 µM 20% | [2]; at 11.0 µM 26% | [2]; at 33.0 µM 32% | [2]; at 100.0 µM 36% | [3]; at 1.2 µM 4% | [3]; at 3.7 µM 10% | [3]; at 11.0 µM 27% | [3]; at 33.0 µM 14% | [3]; at 100.0 µM 22% | [4]; at 1.2 µM -3% | [4]; at 3.7 µM 5% | [4]; at 11.0 µM 14% | [4]; at 33.0 µM 35% | [4]; at 100.0 µM 41% | [5]; at 1.2 µM 11% | [6]; at 1.2 µM -16% | [6]; at 3.7 µM 6% | [6]; [17] 38% and 52% | [6]; at 11.0 µM 42% | [6]; at 33.0 µM 66% | [7]; at 1.2 µM 4% | [7]; at 3.7 µM 16% | [7]; at 11.0 µM 18% | [7]; at 33.0 µM 50% | [7]; at 100.0 µM 59% | [8]; [17] 16% and 54% | [8]; at 50.0 µM 47.5% and 67% | [9]; at 1.2 µM 19% | [9]; at 3.7 µM 23% | [9]; at 11.0 µM 44% | [9]; at 33.0 µM 58% | [10]; [17] 16% and 22% | [10]; at 50.0 µM 47% and 49.9% | [11]; at 1.2 µM -10% | [11]; at 3.7 µM 0% | [11]; [17] 19% and 42% | [11]; at 11.0 µM 14% | [11]; at 33.0 µM 36% | [11]; at 50.0 µM 26.8% and 51.2% | [11]; at 100.0 µM 43%
active: [1]; at 3.7 µM 84% | [1]; at 11.0 µM 92% | [1]; at 33.0 µM 91% | [1]; at 100.0 µM 93% | [5]; at 3.7 µM 74% | [5]; [17] 92% and 96% | [5]; at 11.0 µM 88% | [5]; at 33.0 µM 92% | [5]; [18] 95% and 97% | [5]; at 100.0 µM 92% | [6]; [18] 79% and 96% | [6]; at 100.0 µM 74% | [9]; at 100.0 µM 77%
67.5% (inactive) and 74.8% (active): [6]; at 50.0 µM
53% (inactive) and 93% (active): [8]; [18]
50% (inactive) and 84% (active): [10]; [18]
67.5% (inactive) and 75.9% (active): [5]; at 50.0 µM
46% (inactive) and 90% (active): [11]; [18]
